# In PubChem BioAssay AID720579 (National Center for Advancing Translational Sciences (NCATS), 2013):
# Out of some 310,000 compounds screened, about 1,900 (0.61%) were called active. Not shown: some 8% with an inconclusive outcome. The call rests on the fitted dose curve; tested in A549 cells. What follows is part of a selection rich in actives, with near analogues and random picks from the rest. A call without a number means that no potency is given here.
# Test: qHTS for Stage-Specific Inhibitors of Vaccinia Orthopoxvirus: mCherry Reporter Primary qHTS; further: nearly all actives have a fitted effect of over 35% in size
# Conditions: Vaccinia virus mCherry reporter infection, fluorescence; series mostly up to 36.5 µM
# Potency means the concentration at half of the fitted maximal effect.
row,SMILES,Potency
1,COc1cccc(NC(=O)C2(C)CCN2C(=O)CCC2CCCC2)c1 (configuration not stated),inactive
2,CC1(C)CCSC(/C=C/c2ccccc2)=N1,11.2 µM (active)
3,CCN1CCCC1CNC(=O)c1ccc2c(c1)NC(=O)/C(=C\c1ccccc1F)S2 (configuration not stated),inactive
4,CC(C)(C)C1CCC(=O)N2CCC[C@]2(c2ccccc2)C1 (some centres not stated),inactive
5,CC(C)(C)c1cc(C(=O)N/N=C/c2ccc([N+](=O)[O-])s2)n[nH]1,11.2 µM (active)
6,Cc1ccccc1S(=O)(=O)NC(=O)C1(C)CCN1C(=O)C1(c2ccccc2)CCCC1 (configuration not stated),inactive
7,CN(Cc1cccc2ncccc12)C(=O)c1cnn(-c2nccc(-c3ccccc3F)n2)c1C1CC1,5.62 µM (active)
8,CC(C)c1cccc(-c2csc(C(O)c3ccccc3)n2)c1 (configuration not stated),inactive
9,COc1cc(C)c(CN2CCN(C(=O)CCC(=O)c3ccc(C)s3)CC2)cc1OC,inactive
10,CN(C(=O)c1cccc(NC(=O)Cc2ccc(NC(=O)C3CCN(C(=O)C4CCCCC4)CC3)cc2)c1)C1CCC1,inactive
11,CCc1ccc2c(c1)NC(=O)C2(C)Cc1ccc(OC(F)(F)F)cc1 (configuration not stated),inactive
12,CCCOc1ccc(F)cc1-c1cc(C(=O)NCc2ccc(F)cc2)[nH]n1,inactive
13,CC(OC(=O)c1ccc(Cl)cc1O)C(=O)NCCC1=CCCCC1 (configuration not stated),inactive
14,COc1ccc(-c2nnc(-c3ccc4ccccc4c3)o2)cc1,inactive
15,CC(C)N1CCc2c(sc(NC(=O)Cc3ccccc3)c2C#N)C1,inactive
16,COC(=O)[C@]12CCCCC=C1N(CCC1=CCCCC1)C(=O)[C@H](CC(=O)N1CCSCC1)C2,inactive
17,CC(C)NC(=S)NN=C1CCCCCCCCCCC1,inactive
18,CCOC(=O)[C@]12CCC=C1N(CCC1=CCCCC1)C(=O)[C@H](CC(=O)NCc1ccc(C)o1)C2,inactive
19,O=C(Nc1ccccn1)C1CCN(S(=O)(=O)c2ccccc2)CC1,inactive

row,SMILES,Potency
1,Cc1cc(-c2ccc(C)c(S(=O)(=O)N3c4ccccc4CC3C)c2)on1 (configuration not stated),inactive
2,CN(C(=N)N)c1ccc(/C=C2\C=Cc3ccccc32)cc1,inactive
3,CCOC(=O)C1=CCC(c2ccc(F)cc2)N(S(=O)(=O)c2ccc(C)cc2)C1 (configuration not stated),inactive
4,NC(=S)NN=Cc1ccc(OC(=O)COc2cc(Cl)c(Cl)cc2Cl)cn1,11.2 µM (active)
5,Cc1cccc(NC(=O)COC(=O)c2ccccc2OCc2cccc(Br)c2)c1,inactive
6,CC(=O)C1=CCC(c2ccccc2)N(S(=O)(=O)c2ccc(C)cc2)C1 (configuration not stated),inactive
7,CC(=O)N1Cc2cc(C(=O)NCc3cccc(F)c3)nc(-c3cccc(C4=CCCC4)c3)c2[C@H]1CCO,inactive
8,SCc1nc2ccc(Cl)cc2[nH]1,inactive
9,CCc1cc(C(=O)N(CC)CC(=O)Nc2c(F)cccc2F)sc1C,inactive
10,CN(C)S(=O)(=O)c1cccc(NC(=O)COC(=O)c2cc(=O)[nH]c(=O)[nH]2)c1,inactive
11,CSc1nc(-c2ccccc2)nc(C(Cl)Cl)n1,12.6 µM (active)
12,COc1ccc(S(=O)(=O)NCCc2c[nH]c3ccccc23)cc1OC,inactive
13,COc1cccc(/C=N/Nc2ncc(C(F)(F)F)cc2Cl)c1O,11.2 µM (active)
14,CCOc1ccc(-c2cc(C(=O)N/N=C/c3ccc(O)cc3)c3ccccc3n2)cc1,3.98 µM (active)
15,CCC(C(=O)NC(C)(C)C)n1c(-c2ccccc2)nc2ccccc21 (configuration not stated),inactive
16,COC(=O)[C@]12CCCCC=C1N(Cc1ccc(Cl)cc1Cl)C(=O)[C@H](CC(=O)NCc1cccc3ccccc13)C2,inactive
17,CCn1c(=O)c(=O)[nH]c2c(=O)oc3ccc(S(=O)(=O)Nc4ccc(OC)cc4)cc3c21,inactive
18,CC1CCN(C2=NC(=O)/C(=C/c3ccc(O)cc3)S2)CC1,inactive
19,COC(=O)C1=CN(Cc2ccc(OC)c(OC)c2)C=C(C(=O)OC)C1c1cccs1,inactive

row,SMILES,Potency
1,c1ccc(-c2nccc(-c3ccc(-n4cnc5ccccc54)cc3)n2)nc1,11.2 µM (active)
2,COc1ccc(Cn2c(=O)[nH]c3cc(C(=O)N4CCN(C(=O)c5ccco5)CC4)ccc3c2=O)cc1,inactive
3,Cc1cc(C)nc(N/N=C/c2c(CO)cnc(C)c2O)n1,12.6 µM (active)
4,COc1ccc(-c2coc3c(C(=O)NC(C)C)cccc23)c(C)c1,inactive
5,O=C(Oc1ccc(Br)cc1)c1cccnc1,inactive
6,CC1(C(=O)Nc2cccnc2)Cc2c(-c3ccccc3)ccnc2O1 (configuration not stated),inactive
7,Cc1ccc(C(=O)NC(C)C(c2cccs2)N2CCOCC2)cc1C (configuration not stated),inactive
8,CCc1cccc(NC(=O)c2cc(-c3ccccc3)n[nH]2)c1,inactive
9,CCc1nc2c(OCc3ccc(C(=O)OC)cc3)cccn2c1N(C)C(=O)C(C)C,inactive
10,COc1ccc(CN2CCOC2=O)cc1OC,inactive
11,CCOc1ccc(/C=N/NC(N)=S)cc1,1 µM (active)
12,CCCCCCOc1ccc(OC(=O)c2cccnc2)cc1,10 µM (active)
13,Cc1cn(COC/C=C/c2ccccc2)c(=O)[nH]c1=O,inactive
14,CC1=C(C(=O)N2CCOCC2)CC(CC(=O)NCC2CCCCC2)C(=O)N1Cc1ccc(F)cc1 (configuration not stated),inactive
15,CC(C)c1cc(N=O)cc(C(C)C)c1O,inactive
16,CN(C)c1cccc(NC(=O)c2ccc(-c3ccc(F)c(F)c3)c3ccoc23)c1,inactive
17,CCCCCCN1CCN(C2CN(Cc3cn(CCCCCC)nn3)S(=O)(=O)C2)CC1 (configuration not stated),inactive
18,N#CCc1ccc(OC(=O)c2cccnc2)cc1,inactive
19,COC(=O)[C@]12CCCCC=C1N(Cc1ccco1)C(=O)[C@H](CC(=O)NCCCCc1ccccc1)C2,inactive
